Experimental findings from the supplement of paper PMC10681739 are described below.
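Also: Full-length recombinant human RUNX1 bound to double-stranded 36-bp genomic probes on a high-density microarray, scored as Alexa488 fluorescence per spot via anti-RUNX1 antibody, median of four replicate spots.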

For the test, the target named is RUNX1 (UniProt Q01196). The test is described as follows: RUNX1 binding intensity (PBM fluorescence), RUNX1 alone (arbitrary fluorescence units); higher = stronger binding. Particulars: RUNX1 concentration 2 nM; ETS1 concentration 0 nM. As for the experimental part: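 Cooperative gcPBM on 36-bp genomic probes with neighbouring ETS1 and RUNX1 sites. Recombinant human RUNX1 (2 nM) was incubated alone or with ETS1 (25 nM) and detected with anti-RUNX1 antibody plus Alexa488 secondary. Values are medians over 4 replicate spots; the RUNX1+ETS1 data were normalised to the RUNX1-only data. The probes sit in constant array flanks that are not printed.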
RUNX1, sequence (Q01196 whole entry): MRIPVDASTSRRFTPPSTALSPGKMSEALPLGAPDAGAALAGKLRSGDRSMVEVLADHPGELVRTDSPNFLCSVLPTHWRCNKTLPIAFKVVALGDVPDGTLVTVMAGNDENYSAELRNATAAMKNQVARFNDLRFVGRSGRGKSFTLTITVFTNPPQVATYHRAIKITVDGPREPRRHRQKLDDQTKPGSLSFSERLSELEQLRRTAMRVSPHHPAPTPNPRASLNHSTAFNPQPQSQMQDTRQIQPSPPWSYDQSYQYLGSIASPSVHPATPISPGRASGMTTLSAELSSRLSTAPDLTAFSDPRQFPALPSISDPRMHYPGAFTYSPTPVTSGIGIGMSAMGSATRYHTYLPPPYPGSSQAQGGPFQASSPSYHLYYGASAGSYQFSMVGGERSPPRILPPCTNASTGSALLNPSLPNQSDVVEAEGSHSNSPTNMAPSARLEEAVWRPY
For GCTGTCCGTTTCCGAGATGTTAATGCGGGGTCTTGC, the RUNX1 binding intensity is 866.

Sequence GGCGGGGCATCCGGCAGCACCGCCTGCGGGCGCCCG registered an RUNX1 binding intensity of 667.

As to CGGCGCCTTCCGCAGAGGGACTGCGGCTTTCTGCGC, the RUNX1 binding intensity amounted to 946.

Sequence TTATGCCTCAGGATGAACGAACCTCAAACACCCAGG returned an RUNX1 binding intensity of 904.

TTCTCATCCGGCCGGCTTGCTTTCCCCTGCGGTCGT returned an RUNX1 binding intensity of 962.

As for GAAGCCCAACAGGATGCCGAGTAACCACCCACTGAA, the RUNX1 binding intensity was 822.

Regarding ACCAGAACTAAAGCGGATAGCGGTTAGAAACGCCCA, the RUNX1 binding intensity turned out to be 872.

GAGCCCAACCGGCATCCGTCGCGGTTGGACGTGGGC displayed an RUNX1 binding intensity of 761.

ACCAGAACAGGAAATGTTAGTGGTTGAGTTAACGGT gave an RUNX1 binding intensity of 700.

For CCCGGCCCAGGAAACTTCAGACTTCACCGCAGCTTC, the RUNX1 binding intensity came to 1060.

CGGGGTTTCCTGGTGGCTGCGAGCGGTGGGGACGGC had an RUNX1 binding intensity of 728.

The sequence GACTCTTCCGGCCCAGAGCTTTCGGAGTGCGGTTGC gave an RUNX1 binding intensity of 858.

CCCCTACTTCCCTTTTTGCTGGGCCGCAGTTTCGGT returned an RUNX1 binding intensity of 1490.

In turn, TGCCACCTGCTTCCTGCCTGTGTAGCCACAAGGGAC came in with an RUNX1 binding intensity of 910.

The sequence ATTTTAGCATTTTCCTGCTCGGAGACCACATGTTTG displayed an RUNX1 binding intensity of 1170.

The sequence TCCACAGCCGGTTCCGGCCGGTTCCCACAAGCCCCT gave an RUNX1 binding intensity of 844.

In turn, TCTGGCTGGGTGTTGGGATGTGGTTAACCGGGTTGG had an RUNX1 binding intensity of 797.

With GCGGCTTTGTACGGAAACCCACACACATTGTTATTT, the RUNX1 binding intensity came to 984.

For AGAGGCAGTTCCGGGGTGGGAACCGCGCGGAGCTTT, the RUNX1 binding intensity is 687.

As to AGCTTGCTTCCTGTCCCCAAAACCCACAGCACACGG, the RUNX1 binding intensity stood at 893.

TTTTTTCCGCCTGTAGGGTCACATTGTGGTTGATTG registered an RUNX1 binding intensity of 1000.
